Reference: the supplement of paper PMC6555819

Legend:
Assay in all cases: PBM binding z-score (relative to random genomic background probes); higher = stronger binding; sequences stand for … in GC…GCGATTGACAGCGTAGAATGAAGG
[1] = system: FXR:RXRa (NR concentration 270 nM, RXRa partner concentration 90 nM)
How it was run: (§1)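 Scanned fluorescence from custom Agilent 4×180K protein-binding microarrays was regression-normalized. Binding z-scores use random background probes as reference. Ligand-free nuclear receptor dimers were incubated on the arrays for 1 h and detected with antibodies against each partner (one per run).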

[2] = system: LXRa:RXRa (NR concentration 270 nM, RXRa partner concentration 90 nM)
How it was run: as §1

[3] = system: LXRa homodimer (NR concentration 270 nM)
How it was run: as §1

[4] = system: LXRb:RXRa (NR concentration 270 nM, RXRa partner concentration 90 nM)
How it was run: as §1

[5] = system: LXRb homodimer (NR concentration 270 nM)
How it was run: as §1

[6] = system: PPARa:RXRa (NR concentration 270 nM, RXRa partner concentration 90 nM)
How it was run: as §1

[7] = system: PPARg:RXRa (NR concentration 180 nM, RXRa partner concentration 90 nM)
How it was run: as §1

[8] = system: PPARg:RXRa 270nM:90nM, anti-RXR (NR concentration 270 nM, RXRa partner concentration 90 nM)
How it was run: as §1

[9] = system: PPARg:RXRa 30nM:10nM, anti-RXR (NR concentration 30 nM, RXRa partner concentration 10 nM)
How it was run: as §1

[10] = system: PPARg:RXRa 90nM:30nM, anti-RXR (NR concentration 90 nM, RXRa partner concentration 30 nM)
How it was run: as §1

Sequence | PBM binding z-score [1] | PBM binding z-score [2] | PBM binding z-score [3] | PBM binding z-score [4] | PBM binding z-score [5] | PBM binding z-score [6] | PBM binding z-score [7] | PBM binding z-score [8] | PBM binding z-score [9] | PBM binding z-score [10]
TAGCCTTGGTCATGCGGGCCAGTATAGTGTCGGC | -0.908 | -1.14 | -0.986 | -1.09 | -0.961 | -0.707 | -0.423 | -0.768 | -0.886 | -0.995
CCTGCTAGGTCAATCGTCAGCTAAAGCAGCTCGC | 3.35 | 2.19 | -0.244 | 1.57 | 0.108 | 2.85 | 1.39 | 2.18 | -0.19 | 1.39
GCTTGTAGATCAAAGTTAAGAAAGACTAAGCTAA | -0.479 | -0.533 | -0.585 | -0.487 | -0.917 | 1.18 | 2.55 | 4.31 | 2.13 | 4.45
CCTCGGAGCACAACAGGAGGTCAGAGCTGCCAGA | 0.811 | 1.54 | 1.97 | 1.4 | -0.755 | 1.65 | 0.0996 | 0.038 | -0.859 | -0.308
TCATATAGGTAAATGCTACGTGAAAGTCCGATCT | 0.931 | 0.681 | 0.145 | 0.726 | 0.254 | 0.91 | 0.924 | 2.02 | 3.64 | 2.58
CGAACTAGGTCAGAACAGGAGAGTGAAGGATGAT | 0.927 | 0.589 | -0.174 | 0.371 | -0.252 | 3.11 | 5.25 | 4.6 | 1.34 | 3.7
CCTATTAGTTGACCATCAGGGCAACCGAAGCTCG | 0.442 | 0.292 | 0.822 | 0.105 | 0.434 | 0.136 | 0.185 | 0.164 | -0.404 | 0.121
AGAACGAGGGCCCGCTGAGTTGATAGCAGAGTAG | -0.807 | -1.1 | -0.871 | -1.53 | -1.19 | -1.78 | -0.00223 | -1.4 | -0.848 | -1.55
TCTTGTAGATCAAGCAGGTAAAGAAAGCCTGAGT | 0.242 | 0.228 | -0.344 | 0.219 | -0.624 | 0.499 | -0.39 | 0.967 | 2.41 | 1.62
ATCGAAAGGTCGTGAGGTGAGTATGCAGAAAGGC | 5.14 | 4.02 | 0.302 | 2.91 | 0.303 | 5.19 | 3.67 | 4.56 | 1.24 | 3.19
GTTGCTAGGTCAACTGATGGTCAGCTAAAGCTCG | 4.29 | 3.62 | 0.729 | 2.08 | 0.507 | 3.96 | 3.38 | 3.96 | 0.825 | 2.71
ACAGACAGGTGATGAAGGTAGCTCAGGCTATCAT | -0.0912 | -0.299 | -0.372 | -0.485 | -0.548 | -0.377 | 0.539 | -0.247 | -0.307 | 0.0803
ACTATTAGTTGAGCCGAGGGCAACCGATAGGTTG | 0.981 | 0.0811 | -0.117 | -0.118 | 0.161 | 0.302 | 0.401 | -0.167 | -0.144 | -0.0304
TCATATAGGTAAATGCTAGGTGAATGTCCGATCT | 0.466 | 0.779 | 0.287 | 0.767 | 0.0198 | 1.39 | 0.932 | 2.17 | 3.49 | 2.66
TCTTGTAGATCAATAGAGGTTAAAAAAGTGCGCT | 0.88 | 4.42 | 1.13 | 2.5 | 0.00759 | 2.06 | 0.202 | 1.65 | 2.75 | 2.06
CGTTAAAGTTCAACTAAGGTAACGTAAAGCACGC | 7.01 | 6.26 | 4.48 | 4.01 | 1.89 | 4.8 | 3.71 | 4.36 | 1.66 | 3.27
TCTAGCAGGCCAGAGGGTTACTCAAGAGGTACGG | -0.419 | -0.0387 | -1.02 | -0.282 | -1.4 | 0.38 | 0.82 | 1.73 | 1.86 | 1.81
TCATATAGGTAAAAGGAGAAAGTCGGTGTGGTAA | 1.15 | 0.966 | -0.0649 | 0.573 | -0.239 | 2.06 | 2.92 | 4.79 | 4.87 | 5.01
AATACAGGGTCATCGTATGCCAGAGTACGCACAG | 7.33 | 5.98 | 1.87 | 4.34 | 1.25 | 5.64 | 6.62 | 5.86 | 2.88 | 4.57
CCTAATGGGCCAAAAAGGTCATTGATGCCGATAA | 3.45 | 4.14 | 3.21 | 4.2 | 0.435 | 4.59 | 2.58 | 3.36 | 1.37 | 2.69
AGAATGAGGTTTCCAAAGATCAGGGAAACGCTTG | -0.506 | -0.535 | -0.424 | -0.463 | -0.489 | -0.139 | 0.377 | -0.265 | -0.17 | -0.215
CTACGAAGGTGAACAAGGTCGTTGATTACTATTC | 1.63 | 1.54 | 0.18 | 1.91 | -0.34 | 2.66 | 0.958 | 1.03 | -0.0387 | 0.552
TCTCGGAGGACACGAAGGTCAGACCTTTCCAGAG | 1.6 | 1.26 | 0.373 | 1.41 | -0.66 | 2.19 | 0.782 | 1.53 | 2.38 | 2.04
TAGACTAGGTCATTGGGCCAGTATAGTACGCATC | 3.51 | 2.61 | 0.548 | 1.56 | 0.785 | 3.89 | 5.62 | 5.24 | 2.45 | 4.58

Sequence | PBM binding z-score [1] | PBM binding z-score [2] | PBM binding z-score [3] | PBM binding z-score [4] | PBM binding z-score [5] | PBM binding z-score [6] | PBM binding z-score [7] | PBM binding z-score [8] | PBM binding z-score [9] | PBM binding z-score [10]
TTACCTAGGTGAAGGTCGTTGATCCCTCTGTAGA | 2.2 | 1.82 | -0.334 | 1.6 | -0.843 | 2.32 | 1.4 | 2.36 | 0.624 | 1.55
AGAACGAGTGCACGCTGAGTTGATAGCAGAGTAG | -0.478 | -0.297 | -0.632 | -0.327 | -1.13 | 0.0263 | 0.542 | -0.2 | -0.197 | -0.307
GCTATTAGTTGAAAGGGCAAGCGAATGATTCTCG | 0.532 | 0.54 | -0.0155 | 0.379 | -0.106 | 2.13 | 2.5 | 4.12 | 2.04 | 4.08
CGAACTAGGTTAAGGACAGTGAATCTCCGCACGC | 0.447 | 0.377 | -0.213 | -0.172 | -0.661 | 2.14 | 2.85 | 2.74 | 0.975 | 2.08
CGTCCAAGTTCAATGCTAGGTCAGTGAAAGCATT | 3.05 | 3.56 | 2.36 | 1.92 | 0.297 | 2.42 | -0.0137 | 0.79 | -0.404 | 0.397
GCCACTGGGGCAAAGCAGGTTACCATAAGGTTGG | 0.159 | 0.154 | -0.633 | -0.0213 | -0.866 | 1.67 | 2.09 | 2.57 | 0.133 | 1.47
CCAACTAGGTCAAAGGTCAAAGTCGAGCCAACCA | 8.45 | 7.12 | 5.59 | 7.28 | 3.01 | 7.64 | 13.6 | 10.9 | 13.2 | 12.7
TGAATGAGGTTATAAGATCGGGGAACGTTGCAAA | 1.36 | 1.27 | -0.276 | 1.05 | 0.228 | 2.6 | 0.897 | 1.59 | 0.637 | 1.13
CATACAGGGTCAGCTAGGCGAGAGTAGGGACGGC | 4.5 | 2.84 | -0.0386 | 2.08 | 0.134 | 4.19 | 2.92 | 2.91 | 0.767 | 1.75
CCAGTCAGGTGAAAGGTAACTCAGTCTGGTACGC | 0.669 | 0.466 | -0.287 | 0.541 | -0.583 | 3.61 | 6.45 | 6.44 | 5.15 | 7.56
TCTTGTAGAGCAAAGGTTAAGAAAGCCGAAGCCT | 0.884 | 1.23 | -0.186 | 1.4 | -0.852 | 4.91 | 8.91 | 8.58 | 8.43 | 8.68
CGTCCAAGGTCAAAGGTCAGTTAAGAGATGACGG | 8.43 | 6.95 | 4.02 | 6.65 | 2.51 | 7.44 | 10.5 | 8.31 | 7.4 | 9.07
ATCTCTAAGTAAAGTTCAGTGAAAGATCGATAGA | 1.27 | 1.99 | 1.87 | 1.23 | 0.906 | 1.66 | 1.4 | 2.92 | 1.3 | 2.75
ATCTCTAGGTAACCAAGTTCAGGGAATGCCGAAC | 0.126 | 0.821 | 0.817 | 0.638 | 0.621 | 1.28 | 0.946 | 1.03 | 0.158 | 0.596
CCTTACGGGTCACTGACAGGGTATAGCATTTGGA | 4.47 | 3.35 | 0.0232 | 2.72 | -0.363 | 4.64 | 3.98 | 4.07 | 1.2 | 2.69
GCGACTGGGGCAAAGCAGGTTACCATCAGGTTGG | 0.219 | 0.0244 | -0.624 | 0.0908 | -1.13 | 1.24 | 0.987 | 1.13 | -0.557 | 0.405
CAAACTAGGTCAAAGGTCAAAGGCGAGCCAACCA | 8.49 | 7.21 | 4.91 | 7.14 | 2.68 | 7.65 | 14.2 | 11.5 | 14.7 | 13.9
TCATATAGGTAAACAGGGGAAAGTCCGTAAGTTA | 1.29 | 1.09 | 0.283 | 0.925 | -0.0206 | 1.61 | 1.52 | 2.89 | 3.92 | 3.45
TAGCCTAGGTCATTCAGGGGCCAGGATAGAAAGC | 4.96 | 3.81 | 0.311 | 2.77 | 0.864 | 3.69 | 2.2 | 2.42 | 0.232 | 1.26
CCTAGCTGGCCAATCTGGGTCACTCAAGGCTTGA | 0.656 | 0.35 | -0.714 | 0.665 | -1.32 | 2.6 | 1.43 | 1.89 | -0.389 | 1.26
GATACAGGGTCAGCTCGAGGCCAGAGTATGGAAA | 4.59 | 2.87 | -0.199 | 2.4 | -0.786 | 4.56 | 3.36 | 3.21 | 0.631 | 2.06
GCAGACAGGTGAAACGCAGGTAACTCAAGGTGGC | -0.175 | 0.4 | -0.42 | -0.165 | -1.28 | 0.892 | 0.604 | -0.0904 | -0.0664 | -0.118
CCTGCTAAGTCAATGGTCAGCTAAAGCAGCTCGC | -0.665 | -0.355 | -0.545 | -0.517 | -0.617 | -0.254 | -0.271 | 0.314 | -0.862 | 0.0482
TTACCAAGGTGAGTTGAGGTCGTTGATCCAACTC | 1.28 | 2.03 | -0.25 | 1.39 | -0.831 | 2.06 | 0.352 | 0.682 | 0.292 | 0.637
